Reference: the supplement of paper PMC6555819

What was measured:
Experiment in all cases: PBM binding z-score (relative to random genomic background probes); higher = stronger binding; sequences stand for … in GC…GCGATTGACAGCGTAGAATGAAGG
[1] = test system: RARb homodimer (NR concentration 270 nM)
How it was run: (§1)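 For binding z-scores, the reference was random background probes on custom Agilent 4×180K protein-binding microarrays. These arrays were incubated 1 h with ligand-free nuclear receptor dimers in PBS pH 7.4, 2% milk, 0.02% Triton X-100, 1 mM DTT, 0.2 mg/mL BSA and 0.4 mg/ml salmon testes DNA. Fluorescence was scanned after antibody detection of each partner (one per run) and regression-normalized.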

[2] = test system: RARg:RXRa (NR concentration 270 nM, RXRa partner concentration 90 nM)
How it was run: as §1

[3] = test system: RARg homodimer (NR concentration 270 nM)
How it was run: as §1

[4] = test system: RXRa DBDmut IVT, anti-RXR (DBD mutation: RXRa K156A/R161A, NR concentration 90 nM)
How it was run: as §1

[5] = test system: RXRa homodimer (NR concentration 180 nM)
How it was run: as §1

[6] = test system: THRa:RXRa (NR concentration 90 nM, RXRa partner concentration 90 nM)
How it was run: as §1

[7] = test system: THRa homodimer (NR concentration 90 nM)
How it was run: as §1

[8] = test system: VDR homodimer (NR concentration 270 nM)
How it was run: as §1

## CGAACCAGGTCAAGGACAGTGAATCTCCGCACGC
[1]
  PBM binding z-score: 3.09
[2]
  PBM binding z-score: 3.99
[3]
  PBM binding z-score: 4.33
[4]
  PBM binding z-score: 2.23
[5]
  PBM binding z-score: 3.47
[6]
  PBM binding z-score: 3.82
[7]
  PBM binding z-score: 2.79
[8]
  PBM binding z-score: 1.05

## ATACCAAGGTGATCGTGAGGTCGTTTATACTAAC
[1]
  PBM binding z-score: 1.98
[2]
  PBM binding z-score: 2.29
[3]
  PBM binding z-score: 1.01
[4]
  PBM binding z-score: 1.06
[5]
  PBM binding z-score: 1.36
[6]
  PBM binding z-score: 3.56
[7]
  PBM binding z-score: 2.59
[8]
  PBM binding z-score: 3.5

## TGAATGAAGTTATAAGATCAGGGAACGTTGCAAA
[1]
  PBM binding z-score: -0.946
[2]
  PBM binding z-score: -0.0858
[3]
  PBM binding z-score: -0.101
[4]
  PBM binding z-score: -0.953
[5]
  PBM binding z-score: -0.319
[6]
  PBM binding z-score: -0.471
[7]
  PBM binding z-score: -0.931
[8]
  PBM binding z-score: -0.524

## GCTCGGCGGACAAGGTCAGAGCTTTGTCCGTAGA
[1]
  PBM binding z-score: 2.47
[2]
  PBM binding z-score: 2.59
[3]
  PBM binding z-score: 2.54
[4]
  PBM binding z-score: -0.314
[5]
  PBM binding z-score: 2.11
[6]
  PBM binding z-score: 2.25
[7]
  PBM binding z-score: 0.553
[8]
  PBM binding z-score: 0.0541

## TCTTGTACATCAGCAGGTTAAGAAAGCTGGCCAA
[1]
  PBM binding z-score: 0.266
[2]
  PBM binding z-score: 0.217
[3]
  PBM binding z-score: -0.00852
[4]
  PBM binding z-score: 0.924
[5]
  PBM binding z-score: 0.606
[6]
  PBM binding z-score: 0.455
[7]
  PBM binding z-score: -0.157
[8]
  PBM binding z-score: 0.111

## GTGACTGGGGCATCAGCAGGTTACCATAACTTAA
[1]
  PBM binding z-score: 1.3
[2]
  PBM binding z-score: 1.36
[3]
  PBM binding z-score: 0.86
[4]
  PBM binding z-score: -0.0186
[5]
  PBM binding z-score: 0.481
[6]
  PBM binding z-score: 1.09
[7]
  PBM binding z-score: 0.198
[8]
  PBM binding z-score: -0.0019

## GCTTGTTGGTCAGTAAAAGGTCACACACCGGTCG
[1]
  PBM binding z-score: 5.37
[2]
  PBM binding z-score: 5.53
[3]
  PBM binding z-score: 4.67
[4]
  PBM binding z-score: 0.545
[5]
  PBM binding z-score: 5.16
[6]
  PBM binding z-score: 3.5
[7]
  PBM binding z-score: 2.15
[8]
  PBM binding z-score: 1.68

## AGAACGAGCGCAATGAGTTGATAGCACGGGTGGC
[1]
  PBM binding z-score: -0.96
[2]
  PBM binding z-score: -0.134
[3]
  PBM binding z-score: -0.287
[4]
  PBM binding z-score: -0.213
[5]
  PBM binding z-score: -0.0749
[6]
  PBM binding z-score: -0.609
[7]
  PBM binding z-score: -1.01
[8]
  PBM binding z-score: 0.00307

## TCATGTAGGTAAATGCTAGGTGAAAGTCCGATCT
[1]
  PBM binding z-score: 0.541
[2]
  PBM binding z-score: 0.226
[3]
  PBM binding z-score: 0.15
[4]
  PBM binding z-score: 1.26
[5]
  PBM binding z-score: 0.398
[6]
  PBM binding z-score: 1.28
[7]
  PBM binding z-score: 0.741
[8]
  PBM binding z-score: 0.319

## GCTCGGAGGACAAGGTCTGAGCTTTGTCCGTAGA
[1]
  PBM binding z-score: 0.301
[2]
  PBM binding z-score: -0.104
[3]
  PBM binding z-score: 0.27
[4]
  PBM binding z-score: -0.359
[5]
  PBM binding z-score: -0.785
[6]
  PBM binding z-score: 0.705
[7]
  PBM binding z-score: -0.422
[8]
  PBM binding z-score: -0.592

## AGAATGAGGTTATTATGATCAGGGAATTGCGGTC
[1]
  PBM binding z-score: 0.795
[2]
  PBM binding z-score: 1.07
[3]
  PBM binding z-score: 0.882
[4]
  PBM binding z-score: 2.21
[5]
  PBM binding z-score: 1.7
[6]
  PBM binding z-score: 2.21
[7]
  PBM binding z-score: 1.08
[8]
  PBM binding z-score: 1.41

## AATACAGGGTCGTCGTAGGCCAGAGTACGCACAG
[1]
  PBM binding z-score: 1.42
[2]
  PBM binding z-score: 2.13
[3]
  PBM binding z-score: 1.29
[4]
  PBM binding z-score: 1.76
[5]
  PBM binding z-score: 2.81
[6]
  PBM binding z-score: 3.4
[7]
  PBM binding z-score: 0.245
[8]
  PBM binding z-score: 1.78

## TCTAGCAGCCCAGAGGGTCACTCAAGAGGTACGG
[1]
  PBM binding z-score: 2.38
[2]
  PBM binding z-score: 2.16
[3]
  PBM binding z-score: 1.8
[4]
  PBM binding z-score: -0.186
[5]
  PBM binding z-score: 2.23
[6]
  PBM binding z-score: 1.63
[7]
  PBM binding z-score: -0.455
[8]
  PBM binding z-score: 0.294

## TCGAGTAGGTTACCAGTGGGGCATTCAGCTTTCT
[1]
  PBM binding z-score: 0.636
[2]
  PBM binding z-score: 1.06
[3]
  PBM binding z-score: 0.275
[4]
  PBM binding z-score: 0.241
[5]
  PBM binding z-score: 0.437
[6]
  PBM binding z-score: 0.157
[7]
  PBM binding z-score: -0.534
[8]
  PBM binding z-score: -0.388

## ACTAGCAGGCCAAGGGTCACTAAAGATTAGTCCG
[1]
  PBM binding z-score: 3.83
[2]
  PBM binding z-score: 4.08
[3]
  PBM binding z-score: 3.84
[4]
  PBM binding z-score: 0.469
[5]
  PBM binding z-score: 4.13
[6]
  PBM binding z-score: 2.31
[7]
  PBM binding z-score: 0.0838
[8]
  PBM binding z-score: 1.07

## CGTCCAAGGTCAGGGAGGTCAGTGAATGCCGAGT
[1]
  PBM binding z-score: 5.45
[2]
  PBM binding z-score: 6.54
[3]
  PBM binding z-score: 7.67
[4]
  PBM binding z-score: 2.48
[5]
  PBM binding z-score: 6.37
[6]
  PBM binding z-score: 4.58
[7]
  PBM binding z-score: 3.43
[8]
  PBM binding z-score: 5.37
